Where “and” joins values, the source holds several entries; their conditions need not be identical. Equal values may be shown once. Results filed as inconclusive are left out. A call without a number means that no potency is given here. Calls of active or inactive are those of the source. Calls follow the shape of the dose curve; as a rule, active = well fitted curve in the direction sought with a large enough effect; inconclusive = small, poorly fitted or top-dose-only effect, or another doubt; inactive = no such curve, though single readings can be large; an effect the other way counts as inactive or inconclusive.
Experiment: qHTS of pediatric cancer cell lines to identify multiple opportunities for drug repurposing: Primary screen for U-2 OS cells (AID 1347096); also: nearly all actives have a fitted effect of over 50% in size
Details: U-2 OS viability, CellTiter-Glo luminescence, 48 h; series mostly up to 46 µM; activity change, negative = cytotoxic: at the top concentration
How it was run: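 Cells (500-1,000/well) in growth media were settled 5 h at 37 degrees C, then given compounds for 48 h. Viability was read as CellTiter-Glo luminescence. Primary runs used MIPE at 11 points (0.78 nM-46 µM) and NPC at 8 points (0.59 nM-46 µM); follow-ups used 11 points.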

Structure (SMILES)	Potency	activity change, negative = cytotoxic
Cc1cn([C@H]2C[C@H](N=[N+]=[N-])[C@@H](CO)O2)c(=O)[nH]c1=O	inactive	
CC(C)(Oc1ccc(C2CC2(Cl)Cl)cc1)C(=O)O (stereo unspecified)	inactive	
CC12CC3CC(C)(C1)CC(N)(C3)C2	inactive	
COc1ccc2c(c1)c(CC(=O)O)c(C)n2C(=O)c1ccc(Cl)cc1	inactive	
CCOC(=O)Nc1ccc(NCc2ccc(F)cc2)nc1N	inactive	
C[C@H]1c2cccc(O)c2C(O)=C2C(=O)[C@]3(O)C(O)=C(C(N)=O)C(=O)[C@@H](N(C)C)[C@@H]3[C@@H](O)[C@@H]21	inactive	
NC12CC3CC(CC(C3)C1)C2	inactive	
CN(C)CCC=C1c2ccccc2C=Cc2ccccc21	inactive	
CN1C(C(=O)Nc2ccccn2)=C(O)c2ccccc2S1(=O)=O	inactive	
CC1(CN2CCC(n3c(=O)[nH]c4ccccc43)CC2)OCc2ccccc2-n2cccc21 (stereo unspecified)	inactive	
CN1CCC(=C2c3ccccc3CC(=O)c3sccc32)CC1	inactive	
Nc1nc2c(ncn2COC(CO)CO)c(=O)[nH]1		17.5% (inactive)
COc1ccccc1OCCNCC(O)COc1cccc2[nH]c3ccccc3c12 (stereo unspecified)	inactive	
CC(CCc1ccc(O)cc1)NCCc1ccc(O)c(O)c1 (stereo unspecified)	inactive	
Cc1cc(C(C)(C)C)cc(C)c1CC1=NCCN1	inactive	
OCCN(CCO)c1nc(N2CCCCC2)c2nc(N(CCO)CCO)nc(N3CCCCC3)c2n1		-18.1% (inactive)
Cc1cn([C@H]2C=C[C@@H](CO)O2)c(=O)[nH]c1=O	inactive	

Structure (SMILES)	Potency	activity change, negative = cytotoxic
COc1ccc2[nH]cc(CCNC(C)=O)c2c1	inactive	
COc1ccccc1OCC(O)CN1CCN(CC(=O)Nc2c(C)cccc2C)CC1 (stereo unspecified)	inactive	
C[C@](N)(Cc1ccc(O)c(O)c1)C(=O)O	inactive	
Fc1ccc([C@@H]2CCNC[C@H]2COc2ccc3c(c2)OCO3)cc1	inactive	
CC(C)C(=O)Nc1ccc([N+](=O)[O-])c(C(F)(F)F)c1	inactive	
O=C1Cc2cc(CCN3CCN(c4nsc5ccccc45)CC3)c(Cl)cc2N1		-6.37% (inactive)
CC(C(=O)O)c1cccc(C(=O)c2ccccc2)c1 (stereo unspecified)	inactive	
O=c1c(-c2ccc(O)cc2)coc2cc(O)cc(O)c12	inactive	
CC1COc2c(N3CCN(C)CC3)c(F)cc3c(=O)c(C(=O)O)cn1c23 (stereo unspecified)	inactive	
Cn1c(=O)c2[nH]cnc2n(C)c1=O	inactive	
CN1CCC(=C2c3ccccc3C=Cc3ccccc32)CC1	inactive	
NC(=O)NO		11.9% (inactive)
O=c1[nH]cc(F)c(=O)[nH]1	inactive	
Clc1ccccc1C(c1ccccc1)(c1ccccc1)n1ccnc1		-11.3% (inactive)
CCC1(c2ccccc2)C(=O)NCNC1=O	inactive	
CC(COc1ccccc1)N(CCCl)Cc1ccccc1 (stereo unspecified)	inactive	
Cc1ccc(-c2cc(C(F)(F)F)nn2-c2ccc(S(N)(=O)=O)cc2)cc1	inactive	

Experiment: qHTS of pediatric cancer cell lines to identify multiple opportunities for drug repurposing: Primary screen for Saos-2 cells (AID 1347097); also: nearly all actives have a fitted effect of over 40% in size; also: potency is read from the fitted curve at half-maximal effect
Details: Saos-2 viability, CellTiter-Glo ATP luminescence, 48 h; series mostly up to 46 µM; activity change, negative = cytotoxic: at the top concentration
How it was run: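 Plated cells (500-1,000 per well, growth media) were allowed to settle for 5 hours, treated with compound dilutions for 48 hours, then lysed with CellTiter-Glo for 15 min at room temperature before luminescence reading.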

Structure (SMILES)	activity change, negative = cytotoxic	Potency
Cc1cn([C@H]2C[C@H](N=[N+]=[N-])[C@@H](CO)O2)c(=O)[nH]c1=O	13.3% (inactive)	
CC(C)(Oc1ccc(C2CC2(Cl)Cl)cc1)C(=O)O (stereo unspecified)		inactive
CC12CC3CC(C)(C1)CC(N)(C3)C2		inactive
CCOC(=O)Nc1ccc(NCc2ccc(F)cc2)nc1N		inactive
C[C@H]1c2cccc(O)c2C(O)=C2C(=O)[C@]3(O)C(O)=C(C(N)=O)C(=O)[C@@H](N(C)C)[C@@H]3[C@@H](O)[C@@H]21		inactive
NC12CC3CC(CC(C3)C1)C2		inactive
CN(C)CCC=C1c2ccccc2C=Cc2ccccc21		29.6 µM (active)
CN1C(C(=O)Nc2ccccn2)=C(O)c2ccccc2S1(=O)=O	-24.2% (inactive)	
CC1(CN2CCC(n3c(=O)[nH]c4ccccc43)CC2)OCc2ccccc2-n2cccc21 (stereo unspecified)	0.144% (inactive)	
CN1CCC(=C2c3ccccc3CC(=O)c3sccc32)CC1		inactive
COc1ccccc1OCCNCC(O)COc1cccc2[nH]c3ccccc3c12 (stereo unspecified)	5.08% (inactive)	
CC(CCc1ccc(O)cc1)NCCc1ccc(O)c(O)c1 (stereo unspecified)		18.7 µM (active) and 21.1 µM (active)
Cc1cc(C(C)(C)C)cc(C)c1CC1=NCCN1	-22% (inactive)	
Cc1cn([C@H]2C=C[C@@H](CO)O2)c(=O)[nH]c1=O		inactive
COc1ccc2[nH]cc(CCNC(C)=O)c2c1		inactive
COc1ccccc1OCC(O)CN1CCN(CC(=O)Nc2c(C)cccc2C)CC1 (stereo unspecified)		inactive
C[C@](N)(Cc1ccc(O)c(O)c1)C(=O)O	-27.3% (inactive)	
Fc1ccc([C@@H]2CCNC[C@H]2COc2ccc3c(c2)OCO3)cc1		inactive
CC(C)C(=O)Nc1ccc([N+](=O)[O-])c(C(F)(F)F)c1		0.59 µM (active)
CC(C(=O)O)c1cccc(C(=O)c2ccccc2)c1 (stereo unspecified)	9.89% (inactive)	
O=c1c(-c2ccc(O)cc2)coc2cc(O)cc(O)c12		inactive
CC1COc2c(N3CCN(C)CC3)c(F)cc3c(=O)c(C(=O)O)cn1c23 (stereo unspecified)		inactive
Cn1c(=O)c2[nH]cnc2n(C)c1=O		inactive
O=c1[nH]cc(F)c(=O)[nH]1	1.14% (inactive)	
Clc1ccccc1C(c1ccccc1)(c1ccccc1)n1ccnc1		26.6 µM (active) and 33.2 µM (active)
CCC1(c2ccccc2)C(=O)NCNC1=O		inactive
Cc1ccc(-c2cc(C(F)(F)F)nn2-c2ccc(S(N)(=O)=O)cc2)cc1		16.8 µM (active)

From PubChem BioAssay (NCATS)
